Screening results: PubChem BioAssay, National Center for Advancing Translational Sciences (NCATS)
Sampled rows, rich in hits. Any-hit rate of the full collection: about 2.4%.
Cruzain inh Det: blocks cruzain activity in presence of Triton detergent; P25779; purified cruzain, Z-FR-AMC fluorescence, 0.01% Triton; Potency, µM, actives largely listed as inhibitors; 0.43% of 200,000 active; AID 1478; also: nearly all actives have a fitted effect of over 40% in size
Target sequence (P25779 123-467 limits assumed): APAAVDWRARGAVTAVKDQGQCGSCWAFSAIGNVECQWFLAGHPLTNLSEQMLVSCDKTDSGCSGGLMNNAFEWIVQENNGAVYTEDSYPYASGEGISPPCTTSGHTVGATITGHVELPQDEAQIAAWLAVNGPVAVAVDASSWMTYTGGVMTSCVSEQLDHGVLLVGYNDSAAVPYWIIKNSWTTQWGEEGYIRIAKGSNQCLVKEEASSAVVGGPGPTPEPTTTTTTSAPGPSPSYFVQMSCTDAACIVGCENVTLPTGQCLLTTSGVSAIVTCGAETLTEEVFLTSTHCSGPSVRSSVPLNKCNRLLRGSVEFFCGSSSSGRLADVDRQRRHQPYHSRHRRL
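Read-out: AMC fluorescence (360 nm excitation, 450 nm emission), four reads over 2 min, first-to-third difference used. Conditions: cruzain 1.5 nM, Z-FR-AMC 2 uM, pH 5.5 acetate, 5 mM DTT, 0.01% Triton X-100.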
Cruzain inh noDet: cruzain (T. cruzi) inhibition without detergent; P25779; purified cruzain, Z-FR-AMC fluorescence, no detergent; Potency, µM, hits mostly inhibitors; 2.3% of 200,000 active; also: nearly all actives have a fitted effect of over 40% in size
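Purified cruzain at 1.5 nM, pre-incubated 15 min with compound at room temperature in 100 mM sodium acetate pH 5.5, 5 mM DTT, 0.00005% Triton X-100. Reaction started with 2 uM Z-FR-AMC; AMC fluorescence increase over 60 s gives rate.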
Large screens that a line does not name were inactive. Calls follow the shape of the dose curve; as a rule, active = well fitted curve in the direction sought with a large enough effect; inconclusive = small, poorly fitted or top-dose-only effect, or another doubt; inactive = no such curve, though single readings can be large; an effect the other way counts as inactive or inconclusive.

Cc1ccc(S(=O)(=O)c2cc3c(=O)n4ccccc4nc3n(CC3CCCO3)c2=N)cc1C (stereo not given)	Cruzain inh Det 32µM
C/C(=N\Nc1nc(-c2cc(C)ccc2C)cs1)c1cc2ccccc2oc1=O	Cruzain inh Det inconclusive, Cruzain inh noDet 25.1µM
O=S(=O)(c1ccccc1)N1CCC2(CCCN(c3cccc(-c4ccccc4)c3)C2)CC1	Cruzain inh noDet inconclusive
Cc1cc(C)cc(NCc2cc(=O)oc3cc(-c4ccccc4)c(O)cc23)c1	Cruzain inh noDet inconclusive
COc1cccc(Cn2c(=O)cnc3cnc(Nc4cccc(OC)c4)nc32)c1	none
O=S(=O)(c1ccc2c(c1)nc1n2CCC1)N1CCOCC1	none
COc1ccc(-c2cc(C(N)=O)nc(N3CCCCCC3)n2)cc1	Cruzain inh noDet 32µM
COC(=O)c1sc(NC(=O)C2c3ccccc3Oc3ccccc32)c(C(=O)OC)c1C	Cruzain inh noDet 10µM
Cc1ccc(OCC(=O)Nc2ccccc2OCc2cc(=O)n3ccccc3n2)cc1C	none
C/C(=N\Nc1nc(-c2cc(C)ccc2C)cs1)c1cc2c(ccc3ccccc32)oc1=O	Cruzain inh noDet 7.94µM
O=C(N/N=C/c1cccc([N+](=O)[O-])c1)c1cc2ccccc2o1	Cruzain inh noDet inconclusive
O=C(O)C(Cc1ccccc1)N1C(=O)/C(=C/c2ccccc2)SC1=S (stereo not given)	none
CCOC(=O)c1ccccc1NC(=O)c1cc2c(s1)-c1ccccc1SC2	Cruzain inh noDet 7.94µM
COC(=O)c1c(NC(=S)Nc2ccccc2Cl)sc(C)c1C	Cruzain inh noDet 13µM
O=C(OCC(=O)N1CCc2ccccc2C1)c1ccc(N2CCOCC2)c([N+](=O)[O-])c1	none
Cc1cc(C(=O)CN2C(=O)NC(C)(c3cccc(Br)c3)C2=O)c(C)n1Cc1ccco1 (stereo not given)	Cruzain inh noDet 32µM
COc1ccc(Cl)cc1NC(=O)CSc1cc(C)[nH]c(=O)n1	none
CCOC(=O)C(Cc1ccccc1)C(=O)Nc1ccccc1C (stereo not given)	none
CCOc1cc(C(=O)O)cc(Cl)c1OCC#N	none
CCOC(=O)c1cc2c(=O)n3ccccc3nc2n(CCCOC)c1=NC(C)=O	Cruzain inh Det 32µM, Cruzain inh noDet inconclusive
COc1ccc(-c2cnnc(N/N=C/C(C)=C/c3ccccc3)n2)cc1	Cruzain inh noDet 10µM
CCOc1ccc(C(=O)NC(=S)Nc2ccccc2N2CCOCC2)cc1Br	Cruzain inh noDet 16µM
COc1ccc(NC(=O)Cc2noc3ccc(C)cc23)cc1Cl	Cruzain inh Det inconclusive, Cruzain inh noDet 25µM
COc1ccc(Oc2nccc(-c3ccc(Cl)cc3)n2)cc1	none
Cc1ccc2c(c1)NC(c1cccnc1)=NC(c1ccc(F)cc1)=N2	none
CCn1c(NCc2cccc(Cl)c2)nc2ccccc21	none
C=CCn1c(COc2ccc(F)cc2)nnc1SCC(=O)N1CC(=O)Nc2ccccc21	none
COC(=O)c1ccc(-c2nc3cc(N)ccc3o2)cc1	none
O=[N+]([O-])c1cc2c(cc1/C=N/Nc1nc(N3CCCC3)nc(N3CCCC3)n1)OCO2	none
CCOCCCNC(=O)c1cc(Sc2cccc(Cl)c2)nc2ccccc12	Cruzain inh noDet inconclusive
Cc1ccc(CNC(=O)c2sc3nc(-c4ccc(F)cc4)ccc3c2N)cc1	none
CCN(c1ccc(C)cc1C)S(=O)(=O)c1nnc(NC(=O)c2ccc(F)cc2)s1	none
COc1cc(Cl)c(C)cc1NC(c1ccccc1)c1nnc(-c2ccccc2Cl)o1 (stereo not given)	Cruzain inh noDet 15.8µM
CSCCC(NC(=O)c1ccccc1)C(=O)Nc1ccc(C)cc1 (stereo not given)	none
Cc1ncn(-c2ccccc2O)c1C	none
CC(C)N(C#N)c1nc(N2CCOCC2)nc(N2CCOCC2)n1	none
CCCCSCCCNC(=O)C1CCN(Cc2nc(-c3ccc(CC)cc3)oc2C)CC1	none
O=C1OC(c2ccccc2)=N/C1=C\C=C\c1ccccc1[N+](=O)[O-]	Cruzain inh Det 12.6µM, Cruzain inh noDet 15.8µM
COc1ccc(C(=O)Nc2cc(C(C)C)c(O)c(S(=O)(=O)c3ccc(OC)cc3)c2C)cc1	Cruzain inh noDet 25µM
COc1cccc2cc(-c3nc4sc5c(c4c(=O)[nH]3)CCC(C(C)(C)C)C5)c(=O)oc12 (stereo not given)	none
CN(C)c1ccc(C(CNS(=O)(=O)c2ccc(F)cc2F)N2CCOCC2)cc1 (stereo not given)	none
COC(=O)c1cc2c(=O)n3ccccc3nc2n(C)c1=N	Cruzain inh Det 11µM, Cruzain inh noDet inconclusive
COc1ccc(-c2noc(CNC(=O)c3ccc(OC)cc3OC)n2)cc1	none
Cc1ccc(O)c(C(=O)c2cc(C(=O)NCc3ccccc3)c(=O)n(Cc3ccccc3)c2)c1	Cruzain inh noDet inconclusive
CCOc1ccccc1Nc1ncnc2c1c(-c1ccccc1)cn2-c1ccc(OC)cc1	Cruzain inh noDet 10µM
CN(C)Cc1ccccc1-c1cc(-n2ccnc2)ncn1	none
Cc1ccc(-c2cc(C(=O)NCCc3ccccc3)c3c(-c4ccc(C)cc4)[nH]nc3n2)cc1	none
O=C(Cn1c(=O)oc2cc(S(=O)(=O)N3CCCCC3)ccc21)Nc1cccc(Cl)c1	Cruzain inh noDet inconclusive
COc1ccc(C2c3[nH]c4ccccc4c3CCN2C(=O)CCC2CCCC2)cc1 (stereo not given)	Cruzain inh noDet 16µM
Cc1ccc(/C=C2/CCc3c([nH]c4ccccc34)C2=O)cc1	Cruzain inh noDet 31.6µM
CCCn1c(=N)c(C(=O)NCc2cccnc2)cc2c(=O)n3ccccc3nc21	none
COCCN1CN=C(Nc2nc3ccccc3o2)NC1	none
O=C(Nc1nc(-c2ccc(S(=O)(=O)N3CCCCCC3)cc2)cs1)c1ccccc1	Cruzain inh noDet 10µM
O=C(c1ccccc1)c1nn(-c2ccccc2)c2nnc(Cc3ccccc3)c(=O)n12	Cruzain inh noDet 25µM
CCn1cc(/C=C2\SC(=O)N(CC(=O)Nc3ccc4c(c3)OCO4)C2=O)c2ccccc21	Cruzain inh noDet 3.16µM
Cc1ccccc1CS(=O)(=O)Cc1ccc(C(=O)NCCc2ccc(Cl)cc2)o1	none
N=C1C(c2nc(-c3ccc(F)cc3)cs2)=C(O)CN1CCCN1CCOCC1	none
COc1cccc(NC(=O)C2CCCN(c3ncnc4onc(-c5ccc(F)cc5)c34)C2)c1 (stereo not given)	none
CN(c1nnc(NC(=O)Nc2ccc(Br)cc2)s1)C1CCCCC1	none
COC(=O)c1ccccc1NC(=O)Cc1nc(-c2ccccc2)sc1-c1ccc(C)cc1	Cruzain inh noDet 25.1µM
Cc1ccc(Cc2cnc(N3C(=N)SC(c4ccccc4)C3=O)s2)cc1 (stereo not given)	Cruzain inh noDet inconclusive
Cc1ccc2c(c1C)NC(=O)CC2c1ccc(Cl)cc1Cl (stereo not given)	none
O=C1CSC(c2cn(-c3ccccc3)nc2-c2cc3ccccc3o2)N1Cc1ccccc1 (stereo not given)	Cruzain inh noDet inconclusive
COc1nc(N(c2ccccc2)c2ccccc2)nc(-n2ccnc2)n1	none
Cc1cccc(C)c1NC(=O)CSCc1cnn(-c2ccccc2)c1-n1cccc1	none
O=C(CSc1ccccc1)N1CCc2c([nH]c3ccccc23)C1c1ccc(Cl)cc1 (stereo not given)	Cruzain inh noDet 12.6µM
CCOC(=O)c1cc(-c2ccc(C)cc2)n(CCC(=O)Nc2ccc(OC)c(OC)c2)c1C	Cruzain inh noDet inconclusive
COC(=O)c1c(NC(=O)Cc2ccccc2)sc(C)c1C	none
